Experimental data from PubChem BioAssay AID1159580 (chemical genetic matrix, 2015).
The campaign covered roughly 5,500 compounds. About 2,000 (36%) were called active. Inconclusive results (about 18%) are left out. Rule as the data show it: active = normalized growth mostly below about 0.91 (no sharp cut-off); inconclusive = no clear call, values can overlap the other calls; inactive = mostly above about 0.92. Some of the results follow.

Assay: chemical genetic growth profiling, strain panel (AID 1159580);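 also: tested at 20 µM; growth read once vehicle control cultures reached saturation at 30 °C; 1 = growth at the plate median or of vehicle wells; lower values mean less growth of the strain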
Settings: growth OD
[1] = S. cerevisiae deletion strains, locus YAR019C, strain CDC15, active compounds read low
[2] = S. cerevisiae deletion strains, locus YBL105C, strain PKC1, active compounds read low
[3] = S. cerevisiae deletion strains, locus YBR135W, strain CKS1, active compounds read low
[4] = S. cerevisiae deletion strains, locus YBR136W, strain MEC1, active compounds read low
[5] = S. cerevisiae deletion strains, locus YBR160W, strain CDC28, active compounds read low
[6] = S. cerevisiae deletion strains, locus YDL017W, strain CDC7, active compounds read low
[7] = S. cerevisiae deletion strains, locus YDL028C, strain MPS1, active compounds read low
[8] = S. cerevisiae deletion strains, locus YDL101C, strain DUN1, active compounds read low
[9] = S. cerevisiae deletion strains, locus YDL108W, strain KIN28, active compounds read low
[10] = S. cerevisiae deletion strains, locus YDL132W, strain cdc53, active compounds read low
[11] = S. cerevisiae deletion strains, locus YDL214C, strain PRR2, active compounds read low
[12] = S. cerevisiae deletion strains, locus YDR052C, strain DBF4, active compounds read low
[13] = S. cerevisiae deletion strains, locus YDR054C, strain cdc34, active compounds read low
[14] = S. cerevisiae deletion strains, locus YDR226W, strain ADK1, active compounds read low
[15] = S. cerevisiae deletion strains, locus YDR477W, strain SNF1, active compounds read low
[16] = S. cerevisiae deletion strains, locus YER123W, strain YCK3, active compounds read low
[17] = S. cerevisiae deletion strains, locus YER133W, strain GLC7, active compounds read low
[18] = S. cerevisiae deletion strains, locus YFL009W, strain cdc4, active compounds read low
[19] = S. cerevisiae deletion strains, locus YFL029C, strain CAK1, active compounds read low
[20] = S. cerevisiae deletion strains, locus YFR003C, strain YPI1, active compounds read low
[21] = S. cerevisiae deletion strains, locus YFR019W, strain FAB1, active compounds read low
[22] = S. cerevisiae deletion strains, locus YFR028C, strain CDC14, active compounds read low
[23] = S. cerevisiae deletion strains, locus YGR040W, strain KSS1, active compounds read low
[24] = S. cerevisiae deletion strains, locus YGR052W, strain FMP48, active compounds read low
[25] = S. cerevisiae deletion strains, locus YGR092W, strain DBF2, active compounds read low
[26] = S. cerevisiae deletion strains, locus YHR030C, strain SLT2, active compounds read low
[27] = S. cerevisiae deletion strains, locus YHR079C, strain IRE1, active compounds read low
[28] = S. cerevisiae deletion strains, locus YHR082C, strain KSP1, active compounds read low
[29] = S. cerevisiae deletion strains, locus YHR205W, strain SCH9, active compounds read low
[30] = S. cerevisiae deletion strains, locus YIL147C, strain SLN1, active compounds read low
[31] = S. cerevisiae deletion strains, locus YJL095W, strain BCK1, active compounds read low
[32] = S. cerevisiae deletion strains, locus YJL128C, strain PBS2, active compounds read low
[33] = S. cerevisiae deletion strains, locus YJL157C, strain FAR1, active compounds read low
[34] = S. cerevisiae deletion strains, locus YJR016C, strain ILV3, active compounds read low
[35] = S. cerevisiae deletion strains, locus YJR066W, strain TOR1 (second series), active compounds read low
[36] = S. cerevisiae deletion strains, locus YJR066W, strain TOR1, active compounds read low
[37] = S. cerevisiae deletion strains, locus YKL048C, strain ELM1, active compounds read low
[38] = S. cerevisiae deletion strains, locus YKL067W, strain YNK1, active compounds read low
[39] = S. cerevisiae deletion strains, locus YKL101W, strain HSL1, active compounds read low
[40] = S. cerevisiae deletion strains, locus YKL193C, strain SDS22, active compounds read low
[41] = S. cerevisiae deletion strains, locus YKL203C, strain TOR2, active compounds read low
[42] = S. cerevisiae deletion strains, locus YLR113W, strain HOG1, active compounds read low
[43] = S. cerevisiae deletion strains, locus YLR133W, strain CKI1, active compounds read low
[44] = S. cerevisiae deletion strains, locus YLR403W, strain SFP1, active compounds read low
[45] = S. cerevisiae deletion strains, locus YML070W, strain DAK1, active compounds read low
[46] = S. cerevisiae deletion strains, locus YMR001C, strain CDC5, active compounds read low
[47] = S. cerevisiae deletion strains, locus YMR205C, strain PFK2 (second series), active compounds read low
[48] = S. cerevisiae deletion strains, locus YMR277W, strain FCP1, active compounds read low
[49] = S. cerevisiae deletion strains, locus YNL006W, strain LST8, active compounds read low
[50] = S. cerevisiae deletion strains, locus YNL020C, strain ARK1, active compounds read low
[51] = S. cerevisiae deletion strains, locus YNL161W, strain CBK1, active compounds read low
[52] = S. cerevisiae deletion strains, locus YNL183C, strain NPR1, active compounds read low
[53] = S. cerevisiae deletion strains, locus YNL207W, strain RIO2, active compounds read low
[54] = S. cerevisiae deletion strains, locus YNL222W, strain SSU72, active compounds read low
[55] = S. cerevisiae deletion strains, locus YNL307C, strain MCK1 (second series), active compounds read low
[56] = S. cerevisiae deletion strains, locus YOL078W, strain AVO1, active compounds read low
[57] = S. cerevisiae deletion strains, locus YOL136C, strain PFK27, active compounds read low
[58] = S. cerevisiae deletion strains, locus YOR061W, strain CKA2, active compounds read low
[59] = S. cerevisiae deletion strains, locus YOR119C, strain RIO1, active compounds read low
[60] = S. cerevisiae deletion strains, locus YOR231W, strain MKK1, active compounds read low
[61] = S. cerevisiae deletion strains, locus YOR329C, strain SCD5, active compounds read low
[62] = S. cerevisiae deletion strains, locus YPL031C, strain PHO85, active compounds read low
[63] = S. cerevisiae deletion strains, locus YPL153C, strain RAD53, active compounds read low
[64] = S. cerevisiae deletion strains, locus YPL204W, strain HRR25, active compounds read low
[65] = S. cerevisiae deletion strains, locus YPL209C, strain IPL1, active compounds read low
[66] = S. cerevisiae deletion strains, locus YPL256C, strain CLN2, active compounds read low
[67] = S. cerevisiae deletion strains, locus YPR025C, strain CCL1, active compounds read low
[68] = S. cerevisiae deletion strains, locus YPR106W, strain ISR1, active compounds read low
[69] = S. cerevisiae deletion strains, locus YPR111W, strain DBF20, active compounds read low
[70] = S. cerevisiae deletion strains, strain NNK1, active compounds read low
[71] = S. cerevisiae deletion strains, strain TSCII, active compounds read low

Measured: normalized growth

O=C1/C(=C/c2ccc(C(F)(F)F)cc2)COc2ccccc21
inactive: [1] 0.937 | [2] 0.924 | [3] 0.92 | [4] 0.924 | [5] 0.926 | [6] 0.926 | [7] 0.925 | [8] 0.946 | [9] 0.923 | [10] 0.934 | [11] 0.936 | [12] 0.931 | [13] 0.931 | [14] 0.925 | [15] 0.914 | [16] 0.886 | [17] 0.913 | [18] 0.926 | [19] 0.927 | [20] 0.93 | [21] 0.953 | [22] 0.961 | [23] 0.894 | [24] 0.953 | [25] 0.719 | [27] 0.888 | [28] 0.85 | [29] 0.784 | [30] 0.917 | [31] 0.901 | [32] 0.896 | [33] 0.92 | [34] 0.929 | [35] 0.976 | [36] 0.817 | [37] 0.897 | [38] 0.938 | [39] 0.906 | [40] 0.93 | [41] 0.921 | [43] 0.916 | [44] 0.846 | [45] 0.922 | [46] 0.918 | [47] 0.889 | [48] 0.933 | [49] 0.948 | [50] 0.881 | [51] 0.936 | [52] 0.88 | [53] 0.925 | [54] 0.938 | [55] 0.861 | [56] 0.931 | [57] 0.913 | [58] 0.879 | [59] 0.868 | [60] 0.916 | [61] 0.931 | [62] 0.897 | [63] 0.93 | [64] 0.921 | [65] 0.932 | [67] 0.925 | [68] 0.959 | [69] 0.946 | [70] 0.91 | [71] 0.932
active: [26] 0.824 | [42] 0.823 | [66] 0.852

O=C1/C(=C/c2ccc(Cl)cc2)COc2ccc(F)cc21
inactive: S. cerevisiae deletion strains, locus YAL013W, strain DEP1, active compounds read low 0.956 | S. cerevisiae deletion strains, locus YBR229C, strain ROT2, active compounds read low 0.978 | [8] 1.01 | S. cerevisiae deletion strains, locus YDR150W, strain NUM1, active compounds read low 1.01 | S. cerevisiae deletion strains, locus YEL061C, strain CIN8, active compounds read low 0.934 | S. cerevisiae deletion strains, locus YGR078C, strain PAC10, active compounds read low 0.972 | S. cerevisiae deletion strains, locus YGR229C, strain SMI1, active compounds read low 0.951 | S. cerevisiae deletion strains, locus YHR087W, strain rtc3, active compounds read low 0.96 | S. cerevisiae deletion strains, locus YJR043C, strain POL32, active compounds read low 0.977 | S. cerevisiae deletion strains, locus YJR075W, strain HOC1, active compounds read low 0.98 | S. cerevisiae deletion strains, locus YLR058C, strain SHM2 (second series), active compounds read low 0.959 | S. cerevisiae deletion strains, locus YML094W, strain GIM5, active compounds read low 0.941 | S. cerevisiae deletion strains, locus YMR219W, strain ESC1, active compounds read low 0.963 | S. cerevisiae deletion strains, locus YMR263W, strain SAP30, active compounds read low 0.942 | S. cerevisiae deletion strains, locus YNL153C, strain GIM3, active compounds read low 0.986 | S. cerevisiae deletion strains, locus YNL322C, strain KRE1, active compounds read low 0.959 | S. cerevisiae deletion strains, locus YPL055C, strain LGE1, active compounds read low 0.963 | S. cerevisiae strains, strain wild type, active compounds read low 0.967
active: [26] 0.305 | S. cerevisiae deletion strains, locus YLR039C, strain RIC1, active compounds read low 0.472 | S. cerevisiae deletion strains, locus YLR085C, strain ARP6, active compounds read low 0.431 | S. cerevisiae deletion strains, locus YLR262C, strain YPT6, active compounds read low 0.528 | S. cerevisiae deletion strains, locus YNL298W, strain CLA4 (second series), active compounds read low 0.83 | S. cerevisiae deletion strains, locus YNR030W, strain Alg12, active compounds read low 0.829 | S. cerevisiae deletion strains, locus YPL241C, strain CIN2, active compounds read low 0.704 | S. cerevisiae deletion strains, locus YPR135W, strain CTF4, active compounds read low 0.405

O=C1/C(=C/c2cccs2)COc2ccccc21
active: [2] 0.899 | [8] 0.908 | [26] 0.778 | [30] 0.891 | [35] 0.603 | [42] 0.667 | [61] 0.9 | [65] 0.894 | [66] 0.802
inactive: [1] 0.903 | [3] 0.913 | [4] 0.899 | [5] 0.908 | [6] 0.911 | [7] 0.9 | [9] 0.901 | [10] 0.902 | [11] 0.793 | [12] 0.93 | [13] 0.88 | [14] 0.901 | [15] 0.779 | [16] 0.73 | [17] 0.765 | [18] 0.901 | [19] 0.897 | [20] 0.906 | [21] 0.884 | [22] 0.901 | [23] 0.766 | [24] 0.767 | [25] 0.684 | [27] 0.871 | [28] 0.735 | [29] 0.783 | [31] 0.832 | [32] 0.873 | [33] 0.789 | [34] 0.9 | [36] 0.762 | [37] 0.873 | [38] 0.831 | [39] 0.829 | [40] 0.901 | [41] 0.853 | [43] 0.86 | [44] 0.796 | [45] 0.802 | [46] 0.895 | [47] 0.831 | [48] 0.909 | [49] 0.916 | [50] 0.839 | [51] 0.906 | [52] 0.763 | [53] 0.9 | [54] 0.91 | [55] 0.803 | [56] 0.906 | [57] 0.816 | [58] 0.813 | [59] 0.833 | [60] 0.82 | [62] 0.756 | [63] 0.777 | [64] 0.786 | [67] 0.911 | [68] 0.901 | [69] 0.907 | [70] 0.906 | [71] 0.895
